High-throughput results from PubChem.
NS1 function inh – inhibitors of influenza NS1 protein function | actives 0.4% (n = 270,000) | AID 2326 | Potency, µM (titrated, usually from 46.1 µM); calls by dose curve; further: actives are rising curves; nearly all actives have a fitted effect of over 50% in size
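S. cerevisiae expressing influenza A NS1, grown in glucose, washed, then diluted 1:100 into pH 6.0 -URA galactose medium with 23 nl compound. Growth recovery read as OD600; NS1-free strain serves as control.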
HCV inh – inhibitors of hepatitis C virus infection. Huh7.5.1 HCVcc-Cre infection, luciferase reporter, 44 h. Potency, µM (doses to about 41.8 µM), hits mostly inhibitors. actives 3.4% (n = 340,000)
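Infectious HCV cell culture screen: compound-treated cells (1,000/well, pre-plated 4 h) are infected with HCVcc-Cre at roughly 0.5 moi and grown 44 h. Infection is quantified by luciferase signal after 15 min substrate incubation at room temperature.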
Pf growth 96h – P. falciparum growth inhibition at 96 hours. Potency, µM (doses to about 28.7 µM), most hits filed as inhibitors. actives 6.9% (n = 320,000). AID 504834. P. falciparum luciferase reporter growth, 96 h
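Erythrocytes infected with luciferase-expressing P. falciparum were dispensed at 2% hematocrit and 0.05% parasitemia (final), then incubated with compounds 96 hours at 37 C in 5% CO2. Luminescence after detection reagent addition reported growth.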
Pf growth 48h – P. falciparum growth inhibition at 48 hours (one generation). P. falciparum luciferase growth in erythrocytes, 48 h. actives 5.9% (n = 310,000). Potency, µM (top dose mostly 28.7 µM), usual class: inhibitors
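Erythrocytes infected with P. falciparum carrying an integrated firefly luciferase reporter (2% hematocrit, 0.1% parasitemia final) were exposed to compounds in RPMI 1640 with 0.5% Albumax at 37 C, 5% CO2. Growth inhibition was scored as reduced luminescence.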
VACV Venus inh – inhibitors of vaccinia virus (Venus reporter); Vaccinia virus Venus reporter expression, fluorescence; Potency, µM (highest dose often 36.5 µM), actives largely listed as inhibitors; actives 0.46% (n = 330,000); AID 720580; calls by dose curve; tested in A549 cells; further: nearly all actives have a fitted effect of over 30% in size
Vaccinia mCherry – vaccinia inhibition (mCherry reporter); Vaccinia virus mCherry reporter infection, fluorescence; Potency, µM (titrated, usually from 36.5 µM), most hits filed as inhibitors; actives 0.63% (n = 310,000); AID 720579; calls by dose curve; tested in A549 cells; further: nearly all actives have a fitted effect of over 35% in size
NS1 inh valid – validation of influenza NS1 protein function inhibitors; shares compounds with NS1 function inh; influenza NS1 function cell assay, 15-point titration; activity change, negative = inhibition, % at 32.9 µM; 1,400 tested, under 10 active; calls by dose curve
A number is an active result; - = inactive; ? = inconclusive; . = no result shown; [ ] = remark or other dose. This is a sample that favours compounds with a hit; in the whole collection about 11% have one here. Unless noted, the call rests on the fitted dose curve; in most records, active means well fitted inhibition curve with a large enough effect; inconclusive means small, poorly fitted or top-dose-only effect, or another doubt; inactive means no such curve, though single readings can be large or run the other way.

SMILES	NS1 function inh	HCV inh	Pf growth 96h	Pf growth 48h	VACV Venus inh	Vaccinia mCherry	NS1 inh valid
N#Cc1nc(-c2ccc(OCc3ccccc3)cc2)oc1N1CCC(C(N)=O)CC1	-	?	?	?	?	-	.
Cc1cc(C)nc(N/N=C/c2cc3c(cc2[N+](=O)[O-])OCO3)n1	.	?	-	-	-	-	.
COc1[nH]c(/N=C/c2ccccc2)c(C#N)c1C#N	-	-	-	-	-	-	.
Cc1nn(-c2ccccc2)c2sc(-c3n[nH]c(=S)o3)cc12	2.51µM	?	?	-	.	.	?
O=C1c2ccccc2C(c2nnnn2-c2ccc3c(c2)OCCO3)N1CCc1ccc(O)cc1 (stereo unspecified)	.	.	.	.	-	-	.
O=C(CSc1nc2c(cnn2-c2cccc(Cl)c2)c(=O)[nH]1)NCC1CCCO1 (stereo unspecified)	.	-	-	-	.	.	.
CC(=O)Nc1ccc(S(=O)(=O)NN=Cc2ccc(Cl)c(Cl)c2)cc1	.	-	.	.	-	-	.
CCCCC(CC)CNC(=O)CCCn1c(=O)[nH]c2ccsc2c1=O (stereo unspecified)	.	.	.	.	-	-	.
COc1ccc(NC(=S)N(CCCN2CCOCC2)C(C)c2cc3ccccc3o2)cc1 (stereo unspecified)	.	-	-	?	.	.	.
COc1ccc(C2CC(c3cccs3)=NN2c2ccc(C=O)cc2)cc1 (stereo unspecified)	11µM	-	-	-	-	-	-
Cc1cccc(CN(CC(=O)N/N=C/c2cccs2)S(=O)(=O)c2ccc(Cl)cc2)c1	8.91µM	11.2µM	?	-	?	.	-
COc1ccc(OC)c(CCNC(=O)CCc2nnc3ccc(N4CCCCC4)nn23)c1	-	-	?	-	.	.	.
CCCCS(=O)(=O)/C=C\C1C2C=CC(C2)C1S(=O)(=O)CCCC (stereo unspecified)	-	-	?	-	-	.	.
CC1(C)[C@@H]2CC[C@]1(C)[C@@H](OC(=O)/C=C\c1ccccc1)C2	-	.	.	.	.	.	.
Cc1nc(Nc2ccccc2)sc1C(=O)c1ccccc1	-	-	?	-	-	-	.
CCCOc1ccc(-c2cnc(SCC(N)=O)nc2N)cc1	8.9µM	-	.	-	-	.	-
Cc1nc2c(ncn2-c2ccccc2)c(=O)n1NC(=O)CN1CCN(C)CC1	3.5µM	-	-	-	-	-	-
CCCNC(=S)NCCN1CCCCC1	-	-	-	-	.	.	.
O=C(Cn1cc(/C=N/NC(=O)c2cccc3ccccc23)c2ccccc21)Nc1ccc(F)cc1	10µM	-	?	?	.	.	-
Cc1ccc2nc(-c3cccc(S(=O)(=O)N4CCCC4)c3)cn2c1	?	?	-	-	.	.	-
CCOC(=O)c1cc(-c2ccc(OC)cc2)n(CCC(=O)NC2CCN(Cc3ccccc3)CC2)c1C	.	?	-	?	?	-	.
COc1ccc(CC(C)Nc2cccc(F)c2)cc1 (stereo unspecified)	-	-	-	-	.	.	.
O=C(CNC(=O)c1ccc(Br)cc1)OC1CCOC1=O (stereo unspecified)	.	.	.	.	-	-	.
COc1ccc(Cl)cc1C(=O)OCC(=O)N1CCCC(C)C1 (stereo unspecified)	.	-	.	.	-	-	.
CCCn1c(SCC(=O)Nc2sc(C)c(C)c2C#N)nnc1C(C)C	8.9µM	-	-	?	.	.	-
SMILES	NS1 function inh	HCV inh	Pf growth 96h	Pf growth 48h	VACV Venus inh	Vaccinia mCherry	NS1 inh valid
CCOC(=O)c1c(C)[nH]c(C(=O)C(C)OC(=O)c2cccc(OCc3c(C)noc3C)c2)c1C (stereo unspecified)	12.6µM	?	-	-	?	.	-
O=C(O)CNC1=NCCC1	-	.	.	-	.	.	.
COCCNC(=O)C(c1ccc(C)cc1)N(C(=O)CCC(=O)Nc1ccccn1)c1ccc(F)cc1 (stereo unspecified)	-	-	-	-	-	-	.
O=C(CCn1cccn1)Nc1cccc(C(F)(F)F)c1	.	.	.	.	-	-	.
CCc1nnc(NC(=O)CSc2ccc(-c3nc4ccccc4[nH]3)cn2)s1	-	-	-	-	-	?	.
COc1cccc(-c2nc(NCC3CCCO3)c3ccccc3n2)c1O (stereo unspecified)	-	?	-	-	?	?	.
CC(=O)N1N=C(c2cccs2)CC1c1ccco1 (stereo unspecified)	-	-	?	-	-	-	.
CCCn1nc(C(=O)Nc2cccc(S(=O)(=O)N3CCOCC3)c2)c2ccccc2c1=O	.	.	.	.	-	-	.
CC(C)C(=O)N1CCC2(CC1)Oc1ccc(Cl)cc1C(=O)C21CC(c2ccc(Cl)cc2)=NO1 (stereo unspecified)	-	-	?	?	-	-	.
O=[N+]([O-])c1cccc(/C=N/Nc2nc(N3CCOCC3)nc(N3CCOCC3)n2)c1	-	-	-	-	-	-	.
Cc1ccc(-c2cc3nc(C)cc(C)n3n2)cc1	-	-	-	-	-	-	.
CCC(C)NC(=O)c1cc(CC(C)C)on1 (stereo unspecified)	?	-	12µM	-	-	-	-
FC(F)(F)c1cc(-c2cccs2)nc(N2CCOCC2)n1	-	?	.	-	-	.	.
CC(Nc1nc(-c2cccc(Br)c2)cs1)c1nc2cc(Cl)c(N3CCCCC3)cc2n1CCOCCO (stereo unspecified)	10µM	-	?	?	?	?	-
Cc1cccc(N2CCN(S(=O)(=O)c3cc(Cl)ccc3Cl)CC2)c1C	.	.	.	.	-	-	.
CN(C)C(=O)c1ccc(-c2ccc3ncnc(NCc4cccnc4)c3c2)cc1	.	.	.	.	-	-	.
CC(C)(Oc1ccc(Cl)cc1)C(=O)NCC(c1cccs1)N1CCOCC1 (stereo unspecified)	.	-	?	?	-	-	.
Cc1cccc(C)c1NC(=O)C(c1ccccc1F)n1c(=O)c(-c2ccco2)nc2ccccc21 (stereo unspecified)	.	.	.	.	-	-	.
O=C(Nc1nc(-c2ccccc2)cs1)C1CCCN(S(=O)(=O)c2ccccc2)C1 (stereo unspecified)	11µM	5µM	?	.	-	?	-
O=C(C[C@H]1C[C@H](C(=O)N2CCOCC2)[C@@]2(CCC3CCCC3)c3[nH]c4ccc(Cl)cc4c3CCN2C1=O)NCCc1ccccn1	.	-	.	.	?	-	.
CCn1c(CC(=O)Nc2cccc(OC)c2)nnc1SCC(=O)Nc1nccs1	-	?	-	-	-	-	.
COc1ccc(NS(=O)(=O)c2cc(NC(=O)/C=C/c3cc(OC)ccc3OC)ccc2N2CCCCC2)cc1	10µM	-	2.6µM	4.1µM	-	-	-
Cc1ccc(NC(=O)c2cc3nc(C)cc(C)n3n2)cc1	-	-	-	.	.	.	.
COc1ccc(CSc2nc(O)cc(=O)n2CC(C)C)cc1F	3.55µM	-	-	-	-	-	?
